ERAP1 inh: human ERAP1 aminopeptidase inhibitors, primary screen, biochemical, single point, plate reader | inhibition, % at 10.7 µM | Endoplasmic reticulum aminopeptidase 1 (Homo sapiens), Q9NZ08 | recombinant ERAP1, Leu-AMC fluorescence, 60 min | AID 652197, 2013 | 0.15% of 340,000 active;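 active means mean replicate inhibition of at least 30%, or all replicates individually reaching that 30% level; inactive means mean below 30% and not every replicate reaching it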;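 further: 0% = neutral control wells and 100% = L-leucinethiol positive control wells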
INS-1E GSIS act: GLuc luminescence reporter in INS-1E cells, primary screen for activators of glucose-dependent secretion of insulin; INS-1E GLuc reporter insulin secretion, 2-3 h; activation, % at 16.6 µM; 0.61% of 370,000 active; AID 743287, 2014;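 active means lowest replicate activation of at least 40%, so every replicate reaches that level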;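 further: 0% = median of neutral control wells and 100% = median of IBMX positive control wells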
FGF22 binding: binders of human FGF22 protein, primary screen, FGF22 synaptogenesis inhibitor project, biophysical, thermal shift, single point; recombinant FGF22 thermal shift, SYPRO orange fluorescence; percent of sucrose octasulfate shift, DMSO zero; activity (Tm shift, normalised), % at 9.99 µM; 1.5% of 340,000 active;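 active means mean Tm shift, scaled 0 neutral to 100 positive control, at about 1.3% or above, every replicate too, limit read from the data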
Target sequence (Q9HCT0 whole entry, looked up): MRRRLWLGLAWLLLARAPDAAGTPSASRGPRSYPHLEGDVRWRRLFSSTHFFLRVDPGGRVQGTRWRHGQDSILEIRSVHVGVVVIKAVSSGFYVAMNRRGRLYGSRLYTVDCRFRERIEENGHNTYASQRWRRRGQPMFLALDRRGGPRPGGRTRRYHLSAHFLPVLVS
CASP6 VEID inh: human caspase-6 inhibitors, primary screen, biochemical, VEID-R110 fluorescence, single point, set 2; 0.53% of 350,000 active; inhibition, % at 12.5 µM; purified caspase-6, Z-VEID-R110 cleavage fluorescence; P55212; AID 686996, 2013;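 active means mean inhibition across replicates at least about 35%, with every replicate also reaching that limit, limit read from the data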;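 further: 0% = median of neutral control wells and 100% = no fluorescence left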
Target sequence (P55212 24-179 limits assumed): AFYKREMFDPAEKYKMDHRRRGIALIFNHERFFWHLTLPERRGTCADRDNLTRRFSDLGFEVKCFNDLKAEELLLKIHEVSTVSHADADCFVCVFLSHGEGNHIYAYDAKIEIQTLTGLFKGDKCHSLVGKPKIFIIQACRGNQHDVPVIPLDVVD
Target sequence (P55212 194-293 limits assumed): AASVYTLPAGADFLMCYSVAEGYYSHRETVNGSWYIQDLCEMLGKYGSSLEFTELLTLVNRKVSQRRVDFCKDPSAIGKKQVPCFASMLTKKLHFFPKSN
SIRT5 block: SIRT5 desuccinylase inhibitors, primary screen, biochemical, fluorescence imaging, single point, set 5; 1.1% of 330,000 active; inhibition, % at 15 µM; Purified SirT5, succinyl-peptide AMC, trypsin-coupled fluorescence; in the data active means inhibition above about 15%
Starred values were filed as active, the others as inactive. Hits are enriched below; roughly 3.3% of the tested compounds scored in any of these assays.

`COc1ccc2c3c([nH]c2c1)[C@@H](CO)N(C(=O)C1CC1)CC31CN(C(=O)c2ccncc2)C1` gave ERAP1 inh 6.4, INS-1E GSIS act 5.0, FGF22 binding -0.3, CASP6 VEID inh 2.2 and SIRT5 block 1.0.
Screening COC(=O)c1c(C)[nH]c(C(=O)CC#N)c1C returned ERAP1 inh 0.1, INS-1E GSIS act 0.4, FGF22 binding 43.3*, CASP6 VEID inh -1.4 and SIRT5 block -1.6.
For CC(=O)Nc1cccc2c1O[C@@H](CN(C)C)[C@@H](C)CN(C)C2=O the results were INS-1E GSIS act 21.4.
For O=C1CC(N2CCSCC2)C(=O)N1c1cccc(Cl)c1 (stereo unspecified) the results were ERAP1 inh 0.4, INS-1E GSIS act -2.4, FGF22 binding 0.5, CASP6 VEID inh 44.2* and SIRT5 block -4.6.
CN(C(=O)COC(=O)c1ccc2c(c1)OCO2)C1CCCCC1 was read as ERAP1 inh 0.9, INS-1E GSIS act 9.6, FGF22 binding -0.3, CASP6 VEID inh 1.5 and SIRT5 block 0.9.
For O=c1c2ccccc2sn1-c1ccccc1 the results were INS-1E GSIS act 256.4*.
For Cc1cccc(-c2ccc([C@@H]3[C@H]4CN(Cc5cncnc5)CCCCN4[C@H]3CO)cc2)c1 the results were ERAP1 inh -2.3, INS-1E GSIS act 4.7, FGF22 binding -0.4, CASP6 VEID inh 1.7 and SIRT5 block -2.2.
CCCCCCCCOC(=O)C1=C(C)Nc2nnnn2C1c1cccs1 (stereo unspecified) was read as INS-1E GSIS act 42.6*.
For Cc1ccc(S(=O)(=O)Nc2ccc3c(c2)C(=O)N([C@@H](C)CO)C[C@H](C)[C@@H](CN(C)C(=O)Nc2ccccc2)OCCCC[C@H](C)O3)cc1 the results were ERAP1 inh 1.8, INS-1E GSIS act -8.5, FGF22 binding -0.4, CASP6 VEID inh -2.4 and SIRT5 block 16.6*.
Screening CCN(CC)CCCn1c(=S)[nH]c2cc(Cl)ccc2c1=O returned ERAP1 inh 0.3, INS-1E GSIS act 0.9, FGF22 binding 0.2, CASP6 VEID inh -15.8 and SIRT5 block 8.0.
C[C@H]1CN([C@@H](C)CO)C(=O)c2cccc(NS(=O)(=O)c3ccc(Cl)cc3)c2O[C@H]1CN(C)Cc1ccc(C(=O)O)cc1 was read as ERAP1 inh 2.1, INS-1E GSIS act 3.1, FGF22 binding -0.3, CASP6 VEID inh 1.7 and SIRT5 block -3.5.
c1ccc(CNc2nc(-c3cccs3)nc3ccccc23)cc1 was read as ERAP1 inh 0.0, INS-1E GSIS act 5.1, FGF22 binding 43.4*, CASP6 VEID inh -2.6 and SIRT5 block -1.3.
C[C@@H]1CCCCO[C@H](CN(C)C(=O)C2CCCCC2)[C@@H](C)CN([C@H](C)CO)C(=O)c2cc(NC(=O)Nc3cccc4ccccc34)ccc2O1 was read as ERAP1 inh -3.3, INS-1E GSIS act 6.8, FGF22 binding 1.3*, CASP6 VEID inh -1.6 and SIRT5 block 1.3.
For O=C(c1ccccc1F)N1C[C@@H]2[C@H](c3ccccc31)[C@@H](CO)N2Cc1ccc2c(c1)OCO2 the results were ERAP1 inh 0.0, INS-1E GSIS act -0.5, FGF22 binding 0.4, CASP6 VEID inh -2.8 and SIRT5 block 0.7.
COc1ccc(S(=O)(=O)N2C[C@H](O)COC[C@@H]3O[C@H](CC(=O)NCc4ccc(Cl)c(Cl)c4)CC[C@H]32)cc1 was read as ERAP1 inh -0.3, INS-1E GSIS act -26.9, FGF22 binding -0.1, CASP6 VEID inh 1.6 and SIRT5 block 4.0.
Screening Cc1cc(C)n2nc(C(=O)Nc3nccs3)nc2n1 returned INS-1E GSIS act -5.8.
Screening Fc1cccc(CN2C[C@@H]3N[C@H](C2)[C@@H]3c2ccc(-c3cccc(F)c3)cc2)c1 returned ERAP1 inh -2.0, INS-1E GSIS act active, CASP6 VEID inh -0.7 and SIRT5 block 6.5.
`O=C(c1ccccc1F)N1CC2(C1)[C@@H](c1ccccc1)[C@@H](CO)N2CC1CCCC1` gave ERAP1 inh 0.3, INS-1E GSIS act -34.2, CASP6 VEID inh 2.1 and SIRT5 block 1.9.
C[C@@H]1CN([C@@H](C)CO)C(=O)c2cc(-c3ccccc3)cnc2O[C@@H]1CN(C)Cc1cccnc1 was read as ERAP1 inh -0.5, INS-1E GSIS act 31.7, FGF22 binding 0.0, CASP6 VEID inh -0.5 and SIRT5 block -1.2.
Screening C[C@@H](O)C#Cc1ccc2c(c1)O[C@H](CN(C)C(=O)c1ccccc1)[C@@H](C)CN([C@@H](C)CO)S2(=O)=O returned ERAP1 inh -3.2, INS-1E GSIS act -21.4, FGF22 binding -0.1, CASP6 VEID inh -0.8 and SIRT5 block -0.9.
`COc1ccc2c3c(n(C)c2c1)[C@H](CO)N(C(=O)C1CC1)CC31CN(C(=O)CN(C)C)C1` gave ERAP1 inh 1.7, INS-1E GSIS act 10.0, FGF22 binding 0.2, CASP6 VEID inh -3.6 and SIRT5 block 3.6.
Cc1ccc2nc(Cl)c(C#N)cc2c1 was read as ERAP1 inh -1.4, INS-1E GSIS act 7.2, FGF22 binding 43.4*, CASP6 VEID inh -1.1 and SIRT5 block -5.3.
Screening CN(C)CCCNC(=O)C[C@H]1CC[C@H](NC(=O)c2ccccc2F)[C@@H](CO)O1 returned ERAP1 inh 2.2, FGF22 binding 0.0, CASP6 VEID inh -0.6 and SIRT5 block 1.4.
Screening Oc1ccc(-c2csc(Nc3cccc4ccccc34)n2)cc1O returned ERAP1 inh 2.9, INS-1E GSIS act -12.3, FGF22 binding 0.0, CASP6 VEID inh 43.1* and SIRT5 block 1.4.
Screening CO[C@H]1CN(C)C(=O)c2cc(NC(=O)C3CCCC3)ccc2OC[C@@H](C)NC[C@@H]1C returned ERAP1 inh 0.0, INS-1E GSIS act 15.0, FGF22 binding 0.1, CASP6 VEID inh 0.5 and SIRT5 block -3.2.
`C[C@H](CO)N1C[C@H](C)[C@H](CN(C)C(=O)Nc2ccc(C(F)(F)F)cc2)OCCCC[C@H](C)Oc2ccc(NC(=O)Nc3ccc(F)cc3)cc2C1=O` gave ERAP1 inh 2.9, INS-1E GSIS act 20.4, FGF22 binding 0.1, CASP6 VEID inh -0.8 and SIRT5 block 16.7*.
For C#CCNC(=O)C[C@@H]1C[C@@]2(C(=O)OCC)CCC=C2N(Cc2ccc(Cl)cc2Cl)C1=O the results were ERAP1 inh -1.5, FGF22 binding -0.6, CASP6 VEID inh 76.5* and SIRT5 block -0.1.
For C[C@H]1CN([C@@H](C)CO)C(=O)c2cccc(NS(=O)(=O)c3ccc(F)cc3)c2O[C@H]1CN(C)Cc1ccc(C(=O)Nc2ccccc2N)cc1 the results were ERAP1 inh 2.1, INS-1E GSIS act 2.0, FGF22 binding -0.2, CASP6 VEID inh 2.1 and SIRT5 block 5.7.
Cc1c(NC(=O)c2ccc(N(C)S(=O)(=O)c3ccccc3)cc2)c(=O)n(-c2ccccc2)n1C was read as ERAP1 inh 0.0, INS-1E GSIS act -15.2, FGF22 binding 43.4*, CASP6 VEID inh 2.0 and SIRT5 block -1.2.

Source: PubChem BioAssay (Broad Institute)
